About 8,800 targets were measured; listed, in parts, are those with a hit and a random draw of the rest. About 0.5% of all pairs of compound and target were hits. Values without a mark were called inactive.

UniProt Q9Y6R4, sequence (Q9Y6R4 whole entry, looked up): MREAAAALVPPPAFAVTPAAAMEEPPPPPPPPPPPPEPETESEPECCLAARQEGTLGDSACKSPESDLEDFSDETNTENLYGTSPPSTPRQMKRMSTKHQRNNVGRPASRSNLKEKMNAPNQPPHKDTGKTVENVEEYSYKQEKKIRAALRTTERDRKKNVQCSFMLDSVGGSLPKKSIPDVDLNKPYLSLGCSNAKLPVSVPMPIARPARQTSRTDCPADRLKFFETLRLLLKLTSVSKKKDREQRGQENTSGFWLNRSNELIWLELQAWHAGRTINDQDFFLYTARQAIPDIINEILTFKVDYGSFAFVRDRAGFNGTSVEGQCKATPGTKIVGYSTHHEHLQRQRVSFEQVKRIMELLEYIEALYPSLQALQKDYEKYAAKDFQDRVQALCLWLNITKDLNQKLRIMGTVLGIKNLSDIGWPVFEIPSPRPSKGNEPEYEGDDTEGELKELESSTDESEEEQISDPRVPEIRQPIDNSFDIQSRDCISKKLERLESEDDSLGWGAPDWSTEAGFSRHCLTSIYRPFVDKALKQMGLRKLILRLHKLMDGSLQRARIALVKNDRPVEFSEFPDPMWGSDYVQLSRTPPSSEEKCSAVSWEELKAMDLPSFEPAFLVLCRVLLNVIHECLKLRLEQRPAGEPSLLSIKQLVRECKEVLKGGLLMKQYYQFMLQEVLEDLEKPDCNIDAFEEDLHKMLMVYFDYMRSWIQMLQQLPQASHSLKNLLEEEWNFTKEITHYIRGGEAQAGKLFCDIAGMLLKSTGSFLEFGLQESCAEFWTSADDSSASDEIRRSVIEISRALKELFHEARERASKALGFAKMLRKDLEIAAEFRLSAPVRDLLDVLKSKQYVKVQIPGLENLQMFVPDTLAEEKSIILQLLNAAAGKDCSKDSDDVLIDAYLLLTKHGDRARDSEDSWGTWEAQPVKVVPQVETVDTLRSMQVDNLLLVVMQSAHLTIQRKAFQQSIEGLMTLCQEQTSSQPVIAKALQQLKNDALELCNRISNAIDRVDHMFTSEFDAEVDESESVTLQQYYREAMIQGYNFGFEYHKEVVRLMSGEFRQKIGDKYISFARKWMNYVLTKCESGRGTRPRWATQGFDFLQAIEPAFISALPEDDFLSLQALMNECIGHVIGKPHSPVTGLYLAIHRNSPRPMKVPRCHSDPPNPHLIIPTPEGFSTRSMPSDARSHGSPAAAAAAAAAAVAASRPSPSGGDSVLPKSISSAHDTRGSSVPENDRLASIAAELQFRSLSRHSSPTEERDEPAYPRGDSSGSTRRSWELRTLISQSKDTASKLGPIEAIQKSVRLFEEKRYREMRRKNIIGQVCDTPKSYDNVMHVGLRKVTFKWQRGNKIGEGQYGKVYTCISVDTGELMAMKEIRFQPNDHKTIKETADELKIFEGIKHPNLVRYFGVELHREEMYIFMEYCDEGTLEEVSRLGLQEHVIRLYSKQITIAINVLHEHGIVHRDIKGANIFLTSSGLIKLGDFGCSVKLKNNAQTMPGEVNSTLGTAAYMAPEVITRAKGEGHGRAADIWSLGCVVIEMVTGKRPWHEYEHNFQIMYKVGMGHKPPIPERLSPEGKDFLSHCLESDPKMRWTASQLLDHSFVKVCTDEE
UniProt Q8NF37, sequence (Q8NF37 whole entry, looked up): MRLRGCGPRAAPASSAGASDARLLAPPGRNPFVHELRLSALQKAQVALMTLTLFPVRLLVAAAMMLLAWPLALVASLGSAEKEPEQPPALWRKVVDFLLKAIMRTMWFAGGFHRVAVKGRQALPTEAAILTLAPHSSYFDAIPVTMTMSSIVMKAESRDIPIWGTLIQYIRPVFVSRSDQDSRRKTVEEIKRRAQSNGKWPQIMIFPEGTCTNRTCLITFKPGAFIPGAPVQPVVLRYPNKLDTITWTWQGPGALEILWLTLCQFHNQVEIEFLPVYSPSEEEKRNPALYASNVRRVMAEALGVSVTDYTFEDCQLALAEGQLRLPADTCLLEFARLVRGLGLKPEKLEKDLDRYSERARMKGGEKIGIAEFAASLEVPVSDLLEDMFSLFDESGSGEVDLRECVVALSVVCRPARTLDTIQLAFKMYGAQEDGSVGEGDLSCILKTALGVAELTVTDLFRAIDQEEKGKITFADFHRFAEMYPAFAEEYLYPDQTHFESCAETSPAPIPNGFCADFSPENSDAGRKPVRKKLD
UniProt Q8IWC1, sequence (Q8IWC1 whole entry, looked up): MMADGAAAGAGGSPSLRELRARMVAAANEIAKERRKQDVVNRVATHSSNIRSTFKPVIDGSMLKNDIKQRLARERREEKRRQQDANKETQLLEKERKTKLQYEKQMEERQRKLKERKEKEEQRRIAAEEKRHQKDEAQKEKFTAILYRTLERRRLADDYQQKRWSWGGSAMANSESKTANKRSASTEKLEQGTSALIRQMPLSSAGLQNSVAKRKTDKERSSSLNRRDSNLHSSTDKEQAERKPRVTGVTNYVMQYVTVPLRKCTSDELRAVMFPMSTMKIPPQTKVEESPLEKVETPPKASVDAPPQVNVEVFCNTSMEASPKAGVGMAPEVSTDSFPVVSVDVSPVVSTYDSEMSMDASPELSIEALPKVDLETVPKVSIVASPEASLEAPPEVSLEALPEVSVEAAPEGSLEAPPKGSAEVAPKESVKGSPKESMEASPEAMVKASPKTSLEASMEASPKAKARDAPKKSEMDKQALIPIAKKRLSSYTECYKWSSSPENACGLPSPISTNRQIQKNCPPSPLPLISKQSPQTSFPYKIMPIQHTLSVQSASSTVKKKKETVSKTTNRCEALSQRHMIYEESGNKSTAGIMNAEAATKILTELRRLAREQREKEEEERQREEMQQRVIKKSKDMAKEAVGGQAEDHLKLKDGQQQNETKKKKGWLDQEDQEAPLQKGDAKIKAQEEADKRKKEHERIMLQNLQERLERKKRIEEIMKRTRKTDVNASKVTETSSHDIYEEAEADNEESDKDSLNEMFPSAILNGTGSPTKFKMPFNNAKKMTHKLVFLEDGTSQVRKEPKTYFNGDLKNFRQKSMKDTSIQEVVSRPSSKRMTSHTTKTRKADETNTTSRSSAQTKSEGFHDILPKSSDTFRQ
UniProt P48449, sequence (P48449 whole entry, looked up): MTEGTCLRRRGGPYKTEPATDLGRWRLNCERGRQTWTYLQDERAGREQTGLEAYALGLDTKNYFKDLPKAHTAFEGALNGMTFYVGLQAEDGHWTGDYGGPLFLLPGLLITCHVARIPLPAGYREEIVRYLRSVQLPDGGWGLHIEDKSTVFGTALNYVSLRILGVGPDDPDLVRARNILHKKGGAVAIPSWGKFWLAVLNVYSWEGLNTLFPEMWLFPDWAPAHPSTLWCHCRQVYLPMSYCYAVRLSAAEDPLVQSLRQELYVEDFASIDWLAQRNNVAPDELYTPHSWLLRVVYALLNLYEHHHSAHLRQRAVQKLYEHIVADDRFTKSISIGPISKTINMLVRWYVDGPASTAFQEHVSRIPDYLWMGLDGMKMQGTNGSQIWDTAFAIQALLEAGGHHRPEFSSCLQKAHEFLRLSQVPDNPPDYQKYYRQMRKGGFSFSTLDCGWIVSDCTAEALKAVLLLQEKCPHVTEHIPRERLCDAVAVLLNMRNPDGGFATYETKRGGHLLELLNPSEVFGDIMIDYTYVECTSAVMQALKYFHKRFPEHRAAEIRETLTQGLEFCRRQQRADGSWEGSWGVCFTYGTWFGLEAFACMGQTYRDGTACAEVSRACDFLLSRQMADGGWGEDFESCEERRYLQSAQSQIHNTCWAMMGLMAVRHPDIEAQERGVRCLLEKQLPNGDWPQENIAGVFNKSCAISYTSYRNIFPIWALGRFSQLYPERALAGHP
UniProt Q9Y2E5, sequence (Q9Y2E5 whole entry, looked up): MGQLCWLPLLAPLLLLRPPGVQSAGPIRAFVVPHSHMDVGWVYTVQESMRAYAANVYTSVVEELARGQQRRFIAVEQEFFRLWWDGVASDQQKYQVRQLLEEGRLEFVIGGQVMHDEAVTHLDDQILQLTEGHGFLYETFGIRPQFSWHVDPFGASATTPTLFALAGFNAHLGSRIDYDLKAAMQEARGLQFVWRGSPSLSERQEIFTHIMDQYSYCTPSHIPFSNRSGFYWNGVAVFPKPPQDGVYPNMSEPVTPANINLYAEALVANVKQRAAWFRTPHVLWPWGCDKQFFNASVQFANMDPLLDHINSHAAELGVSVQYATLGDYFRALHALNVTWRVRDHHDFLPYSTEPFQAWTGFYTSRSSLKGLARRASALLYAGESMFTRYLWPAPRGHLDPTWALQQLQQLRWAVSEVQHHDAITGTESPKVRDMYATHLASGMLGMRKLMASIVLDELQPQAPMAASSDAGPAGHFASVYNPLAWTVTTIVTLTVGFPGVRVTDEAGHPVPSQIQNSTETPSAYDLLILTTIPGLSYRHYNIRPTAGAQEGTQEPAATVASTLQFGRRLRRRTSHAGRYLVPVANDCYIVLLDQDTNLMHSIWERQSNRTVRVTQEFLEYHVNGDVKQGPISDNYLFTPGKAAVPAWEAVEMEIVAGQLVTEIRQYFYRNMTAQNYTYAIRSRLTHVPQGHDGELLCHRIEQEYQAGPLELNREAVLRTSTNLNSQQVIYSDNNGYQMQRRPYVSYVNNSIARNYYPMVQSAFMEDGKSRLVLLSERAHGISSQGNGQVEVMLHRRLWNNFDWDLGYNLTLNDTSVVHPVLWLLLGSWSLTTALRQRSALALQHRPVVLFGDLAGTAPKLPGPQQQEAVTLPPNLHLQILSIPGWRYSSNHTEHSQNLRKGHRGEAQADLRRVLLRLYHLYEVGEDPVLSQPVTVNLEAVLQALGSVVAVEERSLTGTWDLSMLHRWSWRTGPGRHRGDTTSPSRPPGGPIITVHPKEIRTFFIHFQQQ
UniProt Q9NWR8, sequence (Q9NWR8 whole entry, looked up): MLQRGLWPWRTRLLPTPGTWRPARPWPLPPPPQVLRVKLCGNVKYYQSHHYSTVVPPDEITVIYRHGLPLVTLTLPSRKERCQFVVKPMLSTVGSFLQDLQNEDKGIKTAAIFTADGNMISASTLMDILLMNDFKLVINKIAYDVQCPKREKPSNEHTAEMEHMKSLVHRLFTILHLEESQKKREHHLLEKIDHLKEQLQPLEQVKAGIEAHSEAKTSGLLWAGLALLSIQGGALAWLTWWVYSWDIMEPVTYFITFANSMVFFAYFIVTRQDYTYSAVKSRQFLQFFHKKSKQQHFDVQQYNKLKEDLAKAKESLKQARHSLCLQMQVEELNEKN

Compound in the first assay: CC(C)C1=C2N=C(C=C(N2N=C1)NCC3=CC=CC=C3)NCCCCCCN
In words: log2 fold change, soluble protein after heating vs DMSO (PISA); higher = thermal stabilisation; K562 lysate, 10 uM; active = over 0.2 and 3.5 SD of the protein, either way, in both replicates (recomputed). Summed up: (§1)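 The values are log-two fold changes in thermal stability compared with solvent controls and come from duplicates. They were obtained by TMTpro 16plex LC-MS/MS, with channel sums equalised, on the supernatant after 21,000xg for 90 min. That supernatant came from crude K562 extract at 1 mg/mL protein treated with 10 μM compound for 30 min, heated for 3 min across 48°C-58°C, pooled and brought to 0.5% NP-40 at 4°C.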
In the case of MCMBP isoform 2 (UniProt Q9BTE3), the log2 fold change is 0.114.

As for MAP4K5 (UniProt Q9Y4K4), the log2 fold change is 0.098. With MACO1 (UniProt Q8N5G2), the log2 fold change was 0.01.

With LEPROT (UniProt O15243), the log2 fold change is 0.267.

On to KLHL12 isoform 2 (UniProt Q53G59), for which the log2 fold change is 0.073. For LSS (UniProt P48449), the log2 fold change was 0.026. Regarding KIF4B (UniProt Q2VIQ3), the log2 fold change was 0.013. Turning to MRPL27 (UniProt Q9P0M9), the log2 fold change is 0.106.

Consider MED25 isoform 3 (UniProt Q71SY5), for which the log2 fold change was -0.023. For MAP7D3 (UniProt Q8IWC1), the log2 fold change was -0.22.

For the target MITD1 (UniProt Q8WV92), the log2 fold change was 0.024.

Regarding MED14 (UniProt O60244), the log2 fold change is 0.01. Same read-out and setting: the result for LIMK2 isoform 3 (UniProt P53671) reads 0.008.

On to LAMP1 (UniProt P11279), for which the log2 fold change was 0.008. On the same count and under the same terms, the result for MAPK3 (UniProt P27361) reads -0.033; that for MRPL35 (UniProt Q9NZE8), 0.013.

Regarding MAN2B2 (UniProt Q9Y2E5), the log2 fold change is -0.051.

With MAST2 (UniProt Q6P0Q8), the log2 fold change is 0.071. The same measure, in the same setting: the result for MGST3 (UniProt O14880) reads -0.009. As for MAPK14 (UniProt Q16539), the log2 fold change was -0.06. MIF4GD isoform 3 (UniProt A9UHW6): the log2 fold change is 0.016. MME (UniProt P08473): the log2 fold change was -0.012. With MAP4K2 (UniProt Q12851), the log2 fold change is 0.04. The same measure, in the same setting: the result for MCUB (UniProt Q9NWR8) reads -0.063; that for METTL21A (UniProt Q8WXB1), 0. On the same count and under the same terms, the result for MINDY1 isoform 3 (UniProt Q8N5J2) reads -0.022. The same measure, in the same setting: the result for MAP4 isoform 5 (UniProt P27816) reads 0.03; that for MAPKAPK3 (UniProt Q16644), -0.011. Consider LPCAT1 (UniProt Q8NF37), for which the log2 fold change is -0.036. In the case of MANEA (UniProt Q5SRI9), the log2 fold change is 0.041. With MRPL30 isoform 2 (UniProt Q8TCC3), the log2 fold change is 0. With KRIT1 (UniProt O00522), the log2 fold change is 0.045.

As for LTN1 isoform 3 (UniProt O94822), the log2 fold change is 0.079. On to MAPK8 isoform 3 (UniProt P45983), for which the log2 fold change is 0.035. On the same count and under the same terms, the result for MED10 (UniProt Q9BTT4) reads -0.019. MAP3K4 (UniProt Q9Y6R4): the log2 fold change is -0.039. In the case of MAP4K4 isoform 6 (UniProt O95819), the log2 fold change was -0.021.

Compound in the next assay: CC1=C(C(CC(=O)N1)C2=CC=C(C=C2)C(F)(F)F)C(=O)NC3=C(C=C4C(=C3)C=NN4)F
Described as above. The essentials:
as §1
As to MCMBP isoform 2 (UniProt Q9BTE3), the log2 fold change is -0.111. For the target MAP4K5 (UniProt Q9Y4K4), the log2 fold change is -0.003. Consider MACO1 (UniProt Q8N5G2), for which the log2 fold change was 0.018. Consider KLHL12 isoform 2 (UniProt Q53G59), for which the log2 fold change is 0.026. Regarding LSS (UniProt P48449), the log2 fold change was 0.013. For the target KIF4B (UniProt Q2VIQ3), the log2 fold change is 0.04. On the same count and under the same terms, the result for MRPL27 (UniProt Q9P0M9) reads 0.002; that for MED25 isoform 3 (UniProt Q71SY5), 0.038; that for MAP7D3 (UniProt Q8IWC1), 0.035. Turning to MITD1 (UniProt Q8WV92), the log2 fold change is -0.02. Same read-out and setting: the result for MED14 (UniProt O60244) reads 0.021; that for LIMK2 isoform 3 (UniProt P53671), -0.03. With LAMP1 (UniProt P11279), the log2 fold change was 0.01. Turning to MAPK3 (UniProt P27361), the log2 fold change is -0.012. Turning to MRPL35 (UniProt Q9NZE8), the log2 fold change is -0.012. Turning to MAN2B2 (UniProt Q9Y2E5), the log2 fold change was 0.056. Same read-out and setting: the result for MGST3 (UniProt O14880) reads -0.004; that for MAPK14 (UniProt Q16539), -0.14. Consider MIF4GD isoform 3 (UniProt A9UHW6), for which the log2 fold change was -0.002. On the same count and under the same terms, the result for MME (UniProt P08473) reads -0.024; that for LIMK1 (UniProt P53667), -0.067. Still for that read-out and setting: the result for MCUB (UniProt Q9NWR8) reads 0.039; that for METTL21A (UniProt Q8WXB1), -0.019.

Regarding MINDY1 isoform 3 (UniProt Q8N5J2), the log2 fold change was -0.179. Consider MAP4 isoform 5 (UniProt P27816), for which the log2 fold change is 0.048. MAPKAPK3 (UniProt Q16644): the log2 fold change was 0.065.

LPCAT1 (UniProt Q8NF37): the log2 fold change was 0.066. Regarding MRPL30 isoform 2 (UniProt Q8TCC3), the log2 fold change is 0. On the same count and under the same terms, the result for KRIT1 (UniProt O00522) reads -0.041; that for LTN1 isoform 3 (UniProt O94822), 0.001. With MAPK8 isoform 3 (UniProt P45983), the log2 fold change is -0.057. With MED10 (UniProt Q9BTT4), the log2 fold change was -0.013.

Take MAP3K4 (UniProt Q9Y6R4): the log2 fold change is -0.015.

The record behind these values is the supplement of paper PMC10849652.
